Laboratory results taken from PubChem BioAssay (NCI).
Compounds without any hit were thinned out: in the full panel of roughly 79,000, 15% have a hit. Cut-off read from the data, not from the text of the source: active = growth inhibition above about 70%; inactive = the rest.

Columns and labels:
[1] = NCI Yeast Anticancer Drug Screen. Data for the rad50 strain (AID 155);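 note: 0% = growth of vehicle-only cultures of the same strain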; details: S. cerevisiae rad50 strain growth inhibition; at 50.0 µM; active compounds read high
Method in brief: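 A DNA repair-deficient yeast mutant serves as the test organism; compound-induced growth inhibition is calculated against vehicle-treated cells.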

[2] = NCI Yeast Anticancer Drug Screen. Data for the mec2-1 strain (AID 157); details: S. cerevisiae mec2-1 strain, at 50.0 µM, active compounds read high
Method in brief: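 Strain: mec2-1 (DNA repair/cell cycle alteration). Compound exposure, then growth measured; inhibition expressed relative to vehicle.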

[3] = NCI Yeast Anticancer Drug Screen. Data for the sgs1 mgt1 strain (AID 161);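 note: 0% = growth of cultures given vehicle only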; details: S. cerevisiae sgs1 mgt1 strain, at 50.0 µM, active compounds read high
Method in brief: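 Read-out: growth inhibition vs vehicle controls. Cells: mutant yeast strain deficient in DNA damage repair.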

[4] = NCI Yeast Anticancer Drug Screen. Data for the cln2 rad14 strain (AID 165);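 note: 0% = growth equal to vehicle treated cultures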; details: S. cerevisiae cln2 rad14 strain, at 50.0 µM, active compounds read high
Method in brief: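 Compounds are applied to the cln2 rad14 yeast strain, and growth is then compared with that of vehicle-treated cultures to give inhibition.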

[5] = NCI Yeast Anticancer Drug Screen. Data for the bub3 strain (AID 167); details: S. cerevisiae bub3 mutant strain, at 50.0 µM, active compounds read high
Method in brief: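 Inhibition values come from growth of compound-treated mutant yeast normalised to vehicle-treated controls.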

[6] = NCI Yeast Anticancer Drug Screen. Data for the mlh1 rad18 strain (AID 175); details: S. cerevisiae mlh1 rad18 strain growth inhibition; at 50.0 µM; active compounds read high
Method in brief: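 Read-out is yeast growth inhibition, calculated against vehicle-only controls. The compound was applied to a strain engineered with DNA damage repair alterations.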

Measured: growth inhibition

CC1=N[C@](C)(C2CC3C=CC2C3=O)COC1=O (stereo partly specified)
inactive: [1] -15.5% | [2] -18.5% | [3] -27% | [4] -1.9% | [5] -11.6% | [6] -5.45%

Cc1cc(O)c2c(c1)C(=O)C=CC2=O
inactive: [1] 6.7% | [2] 5.2% | [3] 1.3% | [4] 4.15% | [5] 10.3% | [6] -25.9%

O=C(c1ccc(Cl)c(Cl)c1)C(CS(=O)(=O)O)CS(=O)(=O)O (tested in a mixture with another compound)
inactive: [1] -1.55% | [2] 0.4% | [3] -0.8% | [4] -4.45% | [5] -4.8% | [6] 12.3%

Fc1ccc(-c2cc(-c3cc(-c4ccc(F)cc4)n[nH]3)[nH]n2)cc1
inactive: [1] 20.6% | [2] 9.2% | [3] 25.9% | [4] 6.6% | [5] 9.4% | [6] 32.1%

CC1=C(C(=O)Nc2ccccc2C)C(c2ccc(C3C(C(=O)Nc4ccccc4C)=CNC=C3C(=O)Nc3ccccc3C)cc2)C(C(=O)Nc2ccccc2C)=C(C)N1
inactive: [1] 29.3% | [2] 44.8% | [3] 28.9% | [4] 21% | [5] 50.4% | [6] 46%

C=C(C)C(CCC)(C(=O)OCC)C(=O)OCC
inactive: [1] 3.05% | [2] -9.15% | [3] 12.6% | [4] -4.3% | [5] -13.2% | [6] -14.1%

CCCCCCCC(CCCCCCC)C(=O)OCCO
inactive: [1] -7.4% | [2] -7.9% | [3] 3.7% | [4] -21.8% | [5] -4.95% | [6] -5.6%

O=[N+]([O-])c1ccccc1N/N=C/c1ccccc1
inactive: [1] -10.2% | [2] 7.1% | [3] 2.6% | [4] -65.9% | [5] 8.35% | [6] 10.8%

C#CCI
inactive: [1] 20.9% | [2] 6.5% | [3] 6.95% | [4] 33.9% | [5] 7.35% | [6] 17.5%

CCOC(=O)C(C(=O)OCC)=C(N)C(Cl)(Cl)Cl
inactive: [1] 0.2% | [2] -1.6% | [3] -9.9% | [4] 14.8% | [5] 11.7% | [6] -1.9%

COC(=O)Nc1ccc(C)cc1[N+](=O)[O-]
inactive: [1] 5.5% | [2] -8.75% | [3] -13.4% | [4] -50.4% | [5] 6.4% | [6] -0.6%

O=C1CCCC1CN1CCCCC1 (stereo unspecified)
inactive: [1] 3.25% | [2] -31.8% | [3] -13.7% | [4] 8.5% | [5] 22.1% | [6] -7.25%

CCOc1ccc(C2=NN(CC)C(=O)C(C3C(=O)N(c4ccccc4)N=C3C)C2)cc1 (stereo unspecified)
inactive: [1] 4.8% | [2] -7.3% | [3] -0.35% | [4] -30.9% | [5] -22.3% | [6] -10.2%

OC(CCN1CCC2CCC(C2)C1)(c1ccccc1)c1ccc(Cl)cc1 (stereo unspecified)
inactive: [1] -4.55% | [2] -16.1% | [3] 14% | [4] -26.5% | [5] 4.4% | [6] -17.2%

O/N=C1/C(=C/c2ccc(F)cc2)CCCC1C(NO)c1ccc(F)cc1 (stereo unspecified)
inactive: [1] -3.9% | [2] -22.1% | [3] -8.05% | [4] 3.35% | [5] -6% | [6] -17.7%

CNS(=O)(=O)c1ccc(N)cc1
inactive: [1] -2.9% | [2] -5.6% | [3] 2.8% | [4] -27.2% | [5] 3.15% | [6] 2.9%

CCC(=O)NN1C(=O)c2ccccc2C1=O
inactive: [1] -13.8% | [2] -15.4% | [3] -23.4% | [4] -13.2% | [5] -16.5% | [6] -10.2%

C=C(C)C12CC3CC/C(=N/O)C(C1)C3(N1CCOCC1)C/C2=N/O (stereo unspecified)
inactive: [1] -21.6% | [2] -18.9% | [3] -16.2% | [4] -12.3% | [5] -7.15% | [6] -25.9%

CC(=O)Oc1nnc(-c2ccccc2)c(-c2ccccc2)n1
inactive: [1] 24.5% | [2] 16.9% | [3] 17.1% | [4] 13.8% | [5] 7.4% | [6] 17.3%

c1csc(C2=NCCC2)c1
inactive: [1] 0.35% | [2] -6.65% | [3] 6.35% | [4] 36.5% | [5] 31.6% | [6] 3.3%

C1CCC2(CC1)CCCO2
inactive: [1] -6.3% | [2] 6.2% | [3] -0.9% | [4] 10.5% | [5] 23.6% | [6] 19.4%
